# Assay results as given in PubChem BioAssay (NCATS).
# Results filed as inconclusive are left out. Unmarked numbers belong to inactive results. Active and inactive are the calls of the source. Calls come from the whole dose curve.
# Target: Atrial natriuretic peptide receptor 1 (Homo sapiens) (UniProt P16066)
# Test: Natriuretic polypeptide receptor (hNpr1) antagonism - Pilot screen (AID 1347049)
# Conditions: hNpr1 cells, antagonist mode cGMP read-out; series mostly up to 57.5 µM; activity change, negative = inhibition: at the top concentration
# Procedure: In order to identify small molecular compounds that inhibit the hNpr1 receptor we developed a high-throughput assay to measure inhibition of the guanylate cyclase activity of the receptor. cGMP production was measured using a circular permutated Firefly luciferase (FLuc) enzyme functionally linked to the cGMP binding domain of human phosphodiesterase 5 (GloSensor technology pGS-40F, (Fan, F. et al. 2008). The cGMP-sensor was expressed in human embryonic kidney 293 (HEK-293) cells and FLuc activity was measured after stimulation with hNrp agonist peptide. hNrp agonists activates the receptor's associated guanylyl cyclase (GC) domain producing cGMP which then binds to the GloSensor resulting in FLuc activation, the enzymatic activity of which can be measured as bioluminescence with addition of luciferin substrate.
# F. Fan, B. F. Binkowski, B. L. Butler, P. F. Stecha, M. K. Lewis, K. V. Wood, Novel genetically encoded biosensors using firefly luciferase. ACS Chem Biol 3, 346-351 (2008).
# This assay was initially piloted by testing with a small diversity library of compounds with known pharmacological activity.
# PROTOCOL TABLES (as described by Inglese J, Shamu CE and Guy RK. 2007)
# SEQUENCE No. (e.g., 1, 2, 3, etc.); […] (e.g., Cells, Incubation, Reagent, etc.); VALUE and DESCRIPTION.
# 1. Cells. Seed 1500 HEK293 cGMP-sensor cells expressing hNpr1 per well in 4uL into Greiner 1536-well white/solid bottom high base, tissue culture-treated plates.
# 2. Incubation. Incubate plated cells at 37C in 5% CO2, 95% RH overnight.
# 3. Reagent. Add 1uL per well GloSensor reagent from Promega (2% final concentration) or CO2 independent media vehicle control to respective columns of Greiner 1536-well plates.
# 4. Incubation. Incubate plated cells at room temperature for 2 h, protect from light.
# 5. Compounds. Library compounds and A-71915 control added at 23 nL per well, transferred by Pin Tool.
# 6. Incubation. Incubate plated cells for 30 min. at room temperature, protect from light.
# 7. Detector. GloSensor baseline pre-read luminescence measured using CCD-based camera (Viewlux).
# 8. Compound. Add 1uL of hNppA peptide to 0.1 nM final concentration to stimulate hNpr1 or CO2 independent media as vehicle control.
# 9. Incubation. Incubate treated cells at room temperature for 20 min., protect from light.
# 10. Detector. GloSensor post-hNppA luminescence measured using CCD-based camera (Viewlux).
# NOTES (numbers refer to Sequence numbers above)
# 1. HEK293 cells expressing hNpr1 and GIP/pGS-40F grown to 85-95% confluence (48-72 h) in T175 culture flasks (CO2 independent media supplemented with 10% FBS, 1% Pen/Strep antibiotics and 1 ug/mL puromycin). Trypsinize and harvest cells from T175 culture flasks and filter through 40 um cell strainer. Cells counted with Invitrogen Countess (30,000,000 - 50,000,000 cells/flask). Cells diluted to a final concentration of 375 cells/uL in CO2 independent media and a Millipore multidrop used to dispense 1500 cells per well (4uL/well) into 9 x 1536-well Greiner White/Solid bottom, high base tissue-culture treated (TC) plates and one Aurora 1536-well Black/Clear bottom, low base, TC plate (for visual inspection of cell health throughout the duration of the assay).
# 2. Cells incubated overnight at ambient temperature, 24 h. at 37C in 95% RH incubator protected from light, covered with metal lid with gas-exchange holes.
# 3. Prepare GloSensor Reagent (Promega): Reconstitute GloSensor luciferase substrate by adding 8.2mL Hepes buffer to 250mg substrate, mix well, protect from light and stored at -80C. Prepare a fresh 12% GloSensor solution in CO2 independent supplemented plating media (see above). Mix well and store at ambient temperature, protected from light. 1uL 12% GloSensor Luciferase Reagent added (2% final concentration) to respective columns of 9 x 1536-well Greiner plate with BioRaptr, 1uL CO2 independent plating media added to respective columns as vehicle control with BioRaptr.
# 4. […]
# % is set by controls: 0 for no effect and ±100 for the full control effect; potency is the fitted concentration of half-maximal effect.
# Sequence of Atrial natriuretic peptide receptor 1 (Homo sapiens) (P16066 whole entry, looked up): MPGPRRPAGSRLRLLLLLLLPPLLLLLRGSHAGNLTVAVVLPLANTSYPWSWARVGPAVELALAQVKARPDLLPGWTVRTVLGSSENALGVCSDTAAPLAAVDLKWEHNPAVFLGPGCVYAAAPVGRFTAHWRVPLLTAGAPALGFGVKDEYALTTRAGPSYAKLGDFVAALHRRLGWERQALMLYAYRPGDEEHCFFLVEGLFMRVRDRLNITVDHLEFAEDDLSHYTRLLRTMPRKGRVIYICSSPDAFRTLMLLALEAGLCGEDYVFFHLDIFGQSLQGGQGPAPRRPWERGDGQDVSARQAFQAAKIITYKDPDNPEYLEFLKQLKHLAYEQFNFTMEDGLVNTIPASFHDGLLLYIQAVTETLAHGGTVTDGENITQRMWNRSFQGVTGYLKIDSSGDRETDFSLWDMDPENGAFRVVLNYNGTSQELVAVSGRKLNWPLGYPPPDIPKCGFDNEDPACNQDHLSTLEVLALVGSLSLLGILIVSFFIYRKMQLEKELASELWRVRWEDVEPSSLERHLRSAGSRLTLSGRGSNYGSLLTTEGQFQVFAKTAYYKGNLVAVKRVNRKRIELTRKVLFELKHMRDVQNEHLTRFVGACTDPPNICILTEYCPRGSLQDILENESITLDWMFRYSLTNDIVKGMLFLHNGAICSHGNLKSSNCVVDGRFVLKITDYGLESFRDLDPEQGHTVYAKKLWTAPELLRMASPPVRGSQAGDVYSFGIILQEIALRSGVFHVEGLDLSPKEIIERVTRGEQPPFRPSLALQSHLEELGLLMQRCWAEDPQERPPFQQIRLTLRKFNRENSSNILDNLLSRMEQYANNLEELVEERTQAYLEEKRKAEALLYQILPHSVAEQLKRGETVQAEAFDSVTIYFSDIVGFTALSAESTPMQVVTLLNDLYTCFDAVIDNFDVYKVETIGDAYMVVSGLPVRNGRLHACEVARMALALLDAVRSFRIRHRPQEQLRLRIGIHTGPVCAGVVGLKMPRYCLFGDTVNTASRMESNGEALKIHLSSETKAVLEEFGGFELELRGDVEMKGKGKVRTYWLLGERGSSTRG
SMILES,"activity change, negative = inhibition",Potency
COC(=O)[C@H](NC(=O)c1cc(-c2ccccc2)nc2ccccc12)c1ccccc1,-6.63%,–
CCCCCCN(CCCCCC)C(=O)Cc1c(-c2ccc(F)cc2)[nH]c2ccccc12,-7.51%,–
c1ccc(C2CN3CCSC3=N2)cc1 (stereo not given),3.12%,–
Cc1cccc(C)c1OCC(N)C(C)C (stereo not given),27.6%,–
CC(=O)N[C@@H](Cc1c[nH]c2ccccc12)C(=O)OCc1cc(C(F)(F)F)cc(C(F)(F)F)c1,2.84%,–
CCCCCCCCCCC/C=C\C(C)(C)/C=C\CCCC(=O)O,-2.01%,–
NC(C(=O)N[C@@H]1C(=O)N2C(C(=O)O)=C(Cl)CS[C@H]12)c1ccccc1 (stereo not given in full),-2.55%,–
CC(N)=NCCCC[C@@H](N)C(=O)O,-2.66%,–
CCCn1c(=O)c2[nH]c(-c3ccc(S(=O)(=O)O)cc3)nc2n(CCC)c1=O,0.313%,–
CCCCCCC/C=C\CCCCCCCCC(=O)O,6.71%,–
Cn1c(=O)c2c(nc(/C=C/c3cccc(Cl)c3)n2C)n(C)c1=O,-3.54%,–
O=c1cc(-c2ccccc2)[nH]c2nc(Cl)ccc12,5.1%,–
C=CCN1CCc2c(cc(O)c(O)c2Br)[C@@H](c2ccccc2)C1,2.85%,–
NCC(O)C1CCCCCCC1 (stereo not given),22.5%,–
O=C(O)CCC/C=C\C[C@@H]1[C@@H](/C=C/[C@H](O)C2Cc3ccccc3C2)[C@@H](F)C[C@@H]1O,14.6%,–
N=C(N)c1ccc(OCCCCCOc2ccc(C(=N)N)cc2)cc1 (tested in a mixture with another compound),-0.239%,–
N[C@@H](CCC(=O)N[C@H](CSN=O)C(=O)NCC(=O)O)C(=O)O,3.02%,–
CC(C)(C)NCC(O)COc1cccc2[nH]c(=O)[nH]c12 (stereo not given),-3.04%,–
CC[n+]1c(/C=C/C=C2/N(C)c3ccccc3C2(C)C)sc2ccccc21,–,0.213 µM (active)
CCCCS(=N)(=O)CC[C@H](N)C(=O)O (stereo not given in full),0.543%,–

SMILES,"activity change, negative = inhibition",Potency
N#Cc1cc2nc(O)c(O)nc2cc1[N+](=O)[O-],3.23%,–
N=C(N)c1ccc(N)cc1,18.8%,–
N[C@@H](CCCC(=O)O)C(=O)O,-0.0816%,–
CC(C)C[C@H](NC(=O)C1OC1C(=O)O)C(=O)NCCCCN=C(N)N (stereo not given in full),5.36%,–
Nc1ccc(CCNc2ncnc3c2ncn3C2OC(CO)C(O)C2O)cc1 (stereo not given),9.86%,–
CC(C)NC[C@H](O)COc1ccc(CC(N)=O)cc1,3.5%,–
O=C(O)/C=C/c1ccc(O)c(O)c1,22.3%,–
NC(N)=N[C@@H](CCC(=O)O)C(=O)O,10.6%,–
Cc1nc(N=Nc2cc(S(=O)(=O)O)c3cc([N+](=O)[O-])cc(S(=O)(=O)O)c3c2)c(COP(=O)(O)O)c(C=O)c1O,10.6%,–
Nc1ncnc2c1c(-c1ccc(Oc3ccccc3)cc1)cn2C1CCCC1,-19.9%,–
Brc1c(Br)c(Br)c2[nH]cnc2c1Br,7.39%,–
Cc1cccc(C2CN(C)CCc3c2cc(O)c(O)c3Cl)c1 (stereo not given),5.47%,–
CN1C2CCC1CC(OC(c1ccccc1)c1ccccc1)C2 (stereo not given),1.91%,–
NS(=O)(=O)c1cccc2c1c([N+](=O)[O-])cc1nc(O)c(O)nc12,3.11%,–
CN1CCC2(CCN3CCc4c(oc5ccccc45)C3C2)N(C)C1=O (stereo not given),-12.2%,–
Cn1cc(C(F)(F)F)nc1-c1ccc(OCC(O)CNCCOc2ccc(O)c(C(N)=O)c2)cc1 (stereo not given),2.98%,–
O=C(O)c1cc2cc(F)ccc2[nH]1,8.84%,–
CC(=O)NCCc1c[nH]c2ccc(O)cc12,-1.64%,–
COc1cc(CC(=O)O)ccc1O,0.861%,–
COc1ccc2c(c1)c(CC(=O)O)c(C)n2Cc1ccc(Cl)cc1,0.638%,–
